# From the supplement of paper PMC12067926
# A number with no mark means an inactive call.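 Rule for the calls: active = growth AUC significantly below the DMSO wells by Dunnett test; inactive = the rest.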
# Tested on: Bacillus 1 (Bacillus foraminis)
# Experiment: relative growth (AUC of 72 h growth curve relative to DMSO control, dAUC) (ratio); higher = more growth (less inhibition), active = hit call of the paper
# Details: 20 µM
# Description: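 Environmental bacterial isolates (Iceland stream sediment and Silwood Park soil) and whole stream-sediment communities were grown in LB from a 1:100 dilution with each pesticide at 20 µM (1% DMSO). A600 was read hourly for 72 h and the area under a spline-fitted growth curve (AUC) was computed. dAUC is the mean AUC of 3 biological replicates divided by the mean AUC of the DMSO controls. Significance was tested by Dunnett's test against the DMSO control.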
row,SMILES,relative growth
1,Nc1c(Cl)c(F)nc(OCC(=O)O)c1Cl,1.02
2,CC(C)NC(=O)N1CC(=O)N(c2cc(Cl)cc(Cl)c2)C1=O,0.928
3,CCOP(=S)(OCC)Oc1nc(Cl)c(Cl)cc1Cl,1.07
4,O=C1C=C(N(Cc2ccc(Cl)nc2)CC(F)F)CO1,0.945
5,CC1(C)C(C=C(Cl)Cl)C1C(=O)OCc1cccc(Oc2ccccc2)c1 (stereo not given),1.06
6,CC1(C)[C@H](C(=O)O[C@H](C#N)c2cccc(Oc3ccccc3)c2)[C@@H]1C=C(Br)Br,1.1
7,Clc1ccc(C(c2ccc(Cl)cc2)C(Cl)(Cl)Cl)cc1,1.06
8,CNC(=O)c1cc(C#N)cc(C)c1NC(=O)c1cc(Br)nn1-c1ncccc1Cl,0.935
9,CCOP(=S)(OCC)Oc1cc(C)nc(C(C)C)n1,0.963
10,OC(Cn1cncn1)(c1ccc(F)cc1)c1ccccc1F (stereo not given),1.07
11,COCC(C)N(C(=O)CCl)c1c(C)csc1C (stereo not given),0.948
12,COP(=S)(OC)Oc1ccc(SC)c(C)c1,0.995
13,O=[N+]([O-])/N=C1\NCCN1Cc1ccc(Cl)nc1,1.06
14,CC(C)N1C(=O)N(c2ccccc2)CS/C1=N\C(C)(C)C,1.04
15,Cc1nnc(-c2ccccc2)c(=O)n1N,0.881
16,CNC(=O)c1cc(Cl)cc(C)c1NC(=O)c1cc(Br)nn1-c1ncccc1Cl,1.01
17,CC(C)N1C(=O)c2ccccc2NS1(=O)=O,1.01
18,CCc1cccc(C)c1N(C(=O)CCl)[C@@H](C)COC,1.06
19,O=C1c2ccccc2C(=O)N1SC(Cl)(Cl)Cl,1.12
20,COP(=S)(OC)Oc1nc(Cl)c(Cl)cc1Cl,1.08

row,SMILES,relative growth
1,CNC(=O)CSP(=S)(OC)OC,0.911
2,CC(C)(C)[C@@H](O)[C@H](Oc1ccc(Cl)cc1)n1cncn1,1.03
3,CC(Oc1ccc(Oc2nc3ccc(Cl)cc3o2)cc1)C(=O)O (stereo not given),1.02
4,CCc1nn(C)c(C(=O)NCc2ccc(Oc3ccc(C)cc3)cc2)c1Cl,1.05
5,CNC(=O)/C=C(\C)OP(=O)(OC)OC,0.96
6,CC(C)(C)c1ccc(CSc2cnn(C(C)(C)C)c(=O)c2Cl)cc1,1.03
7,COP(N)(=O)SC (stereo not given),0.871
8,COc1ncc(F)c2nc(S(=O)(=O)Nc3c(F)cccc3F)nn12,1.06
9,CC(C)N(C)S(=O)(=O)NC(=O)c1cc(-n2c(=O)cc(C(F)(F)F)n(C)c2=O)c(F)cc1Cl,0.998
10,CNC(=O)Oc1cccc(/N=C/N(C)C)c1,0.983
11,CCCC1COC(Cn2cncn2)(c2ccc(Cl)cc2Cl)O1 (stereo not given),0.942
12,CN/C(=N\[N+](=O)[O-])NCc1cnc(Cl)s1,1.03
13,CCCSP(=O)(OCC)Oc1ccc(Br)cc1Cl (stereo not given),1.07
14,CC(C)(C)C(O)(CCc1ccc(Cl)cc1)Cn1cncn1 (stereo not given),0.924
15,Fc1ccc([C@]2(Cn3cncn3)O[C@H]2c2ccccc2Cl)cc1 (racemic),0.994
16,O=C(NC(=O)c1c(F)cccc1F)Nc1ccc(Cl)cc1,1.05
17,N#Cc1sc2c(=O)c3ccccc3c(=O)c=2sc1C#N,0.97
18,COP(=S)(OC)SCN1C(=O)c2ccccc2C1=O,1.04
19,COc1cccc(C(=O)NN(C(=O)c2cc(C)cc(C)c2)C(C)(C)C)c1C,0.966
20,Oc1ccc(Cl)cc1Cc1cc(Cl)ccc1O,0.81
